PP5 primary: PP5 (human) phosphatase inhibition. P53041. purified PP5c, OMFP substrate fluorescence. inhibition, % at 6.7 µM. 320,000 compounds, 0.18% hits;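 active = inhibition above the campaign's mean inhibition across all tested compounds plus 3 SD, cut at about 9.5% in these data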
Fh CTSL1 inh: counter-screen for PFM18AAP inhibitors: inhibitors of F. hepatica cathepsin L1; recombinant F. hepatica cathepsin L1, Z-Leu-Arg-MCA fluorescence; inhibition, % at 5.96 µM; 300,000 compounds, 0.49% hits; AID 1906;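 active = inhibition above the mean of all tested compounds plus 3 SD, set per screening campaign, cut at about 17% in these data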
PAFAH1B3 FP inh: PAFAH1B3 (human) inhibition. Q15102. recombinant PAFAH1B3, FP-rhodamine probe, fluorescence polarization. inhibition, % at 3.39 µM. 340,000 compounds, 0.28% hits;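 active = inhibition above the screen-wide average of all tested compounds plus 3 SD, cut at about 25% in these data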
pPAFAH inh: inhibitors of human plasma PAF acetylhydrolase (pPAFAH); Q13093; recombinant pPAFAH, FP-rhodamine probe fluorescence polarization; inhibition, % at 3.39 µM; 330,000 compounds, 1.5% hits;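 active = inhibition above the mean inhibition across the screen plus 3 SD, cut at about 25% in these data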;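 also: inhibitors block binding of the rhodamine activity-based probe so polarization drops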
Target sequence (Q13093 whole entry, looked up): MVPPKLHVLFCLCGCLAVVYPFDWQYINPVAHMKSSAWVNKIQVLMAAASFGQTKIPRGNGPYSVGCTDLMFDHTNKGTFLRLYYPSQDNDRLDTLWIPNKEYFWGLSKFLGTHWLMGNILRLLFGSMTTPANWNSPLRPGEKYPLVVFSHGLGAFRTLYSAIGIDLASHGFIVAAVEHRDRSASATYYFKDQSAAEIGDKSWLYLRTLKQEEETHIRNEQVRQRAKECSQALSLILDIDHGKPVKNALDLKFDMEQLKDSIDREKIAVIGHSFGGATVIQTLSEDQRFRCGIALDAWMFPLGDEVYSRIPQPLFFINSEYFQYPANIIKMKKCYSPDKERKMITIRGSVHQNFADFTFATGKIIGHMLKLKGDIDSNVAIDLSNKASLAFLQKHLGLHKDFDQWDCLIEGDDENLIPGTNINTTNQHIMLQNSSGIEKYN
PAFAH2 FP inh: PAFAH2 (human) inhibition; AID 492956; inhibition, % at 3.39 µM; 340,000 compounds, 0.99% hits; recombinant PAFAH2, FP-rhodamine activity probe, fluorescence polarization; Q99487;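 active = inhibition above the mean over all tested compounds plus 3 SD, cut at about 30% in these data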;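 also: inhibitors block probe labeling of enzyme so polarization drops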
PAFAH1B2 FP inh: blocks human PAF acetylhydrolase 1b catalytic subunit 2; P68402; recombinant PAFAH1B2, FP-rhodamine activity probe, fluorescence polarization; inhibition, % at 3.39 µM; 340,000 compounds, 1.2% hits; AID 492953;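 active = inhibition above the mean of all tested compounds plus 3 SD, cut at about 24% in these data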
PAFAH2 FP conf: PAFAH2 (human) inhibition, confirmed; recombinant PAFAH2, FP-rhodamine activity probe, fluorescence polarization; shares compounds with PAFAH2 FP inh; 2,300 compounds, 65% hits; AID 493030; inhibition, % at 3.39 µM;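 active = mean inhibition over three repeats above a set limit taken from the earlier primary screen, cut at about 30% in these data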;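 also: inhibitor blocks binding of rhodamine activity probe so polarization falls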
Large screens that a line does not name were inactive (follow-up assays come after a bar, where shown). Most compounds without a hit are left out; they make up all but 3% or so of the library.

C=CCN1C(=O)/C(=C2/Sc3ccccc3N2CC)SC1=S	none
N#Cc1c(NC(=O)CCC(=O)O)sc2c1CCCCC2	none
Nc1[nH]n2c(=O)cc(-c3ccccc3)nc2c1N=Nc1ccccc1	PAFAH2 FP inh 32 | PAFAH2 FP conf inactive
COc1ccc(C(=O)OCc2nnc(-c3ccccc3)o2)cc1S(=O)(=O)N1CCOCC1	PAFAH2 FP inh 78.9 | PAFAH2 FP conf 70.6
CC(C)(C)NC(=O)C12CC3CC(CC(Cl)(C3)C1)C2	none
Cc1cc(C)n2nc(C(=O)OCC(=O)Nc3cc(S(=O)(=O)N4CCOCC4)ccc3Cl)nc2n1	none (no result: PP5 primary, Fh CTSL1 inh, pPAFAH inh)
CCc1sc(C(=O)Nc2ncccc2O)cc1C	PAFAH2 FP inh 30 (no result: PP5 primary, Fh CTSL1 inh, pPAFAH inh) | PAFAH2 FP conf inactive
CCN(CC)CCCn1c2c(c(SCC(=O)Nc3ccc(OC(F)(F)F)cc3)nc1=O)CCC2	none
O=C(c1cc(-c2ccc(Cl)cc2)on1)N1CCOCC1	none
CC(NC(=O)COC(=O)c1cccs1)c1ccccc1 (configuration not stated)	PAFAH2 FP inh 60 | PAFAH2 FP conf 47
Cc1ccc(/C=C/C(=O)OCC(=O)NC(C)C)o1	PAFAH2 FP inh 34.8 | PAFAH2 FP conf inactive
COc1cccc(-c2ncc3ccccc3c2COC(=O)c2ccco2)c1	none (no result: Fh CTSL1 inh)
CCOc1cc(/C=N/NC(N)=O)cc(Br)c1OCc1ccccc1F	none
O=C(COC(=O)/C=C/c1cccs1)Nc1ccc2ccccc2c1	PAFAH2 FP inh 56 | PAFAH2 FP conf 51
O=C1CCCN1C(=O)COc1cc(F)ccc1[N+](=O)[O-]	none (no result: Fh CTSL1 inh)
CCCNC(=O)COC(=O)c1ccc(Cl)c(S(=O)(=O)N2CCCC2)c1	PAFAH2 FP inh 34 | PAFAH2 FP conf inactive
COc1ccc(/C=C/c2nc3sc4c(c3c(=O)o2)CCC4)cc1	none
O=C(Cc1ccc(Br)cc1)OCC(=O)N1CCOCC1	none (no result: PP5 primary, Fh CTSL1 inh)
COc1ccc(S(=O)(=O)Nc2c(C)cc(C)cc2C)c2cccnc12	none
O=C(NC1CCCCC1)C(c1ccncc1)N(Cc1ccc2c(c1)OCO2)C(=O)c1cnsn1 (configuration not stated)	PAFAH2 FP inh 33 | PAFAH2 FP conf inactive
O=C(COC(=O)/C=C/c1cccc(F)c1)Nc1cccc(S(=O)(=O)NC2=NCCCCC2)c1	PAFAH2 FP inh 39 (no result: PP5 primary, Fh CTSL1 inh) | PAFAH2 FP conf inactive
Cc1ccc(S(=O)(=O)N(C)C)cc1NC(=O)COC(=O)c1ccc2c(c1)OCO2	PAFAH2 FP inh 60 | PAFAH2 FP conf 52
Cc1ccc(NC(=O)COC(=O)c2ccc(CN3CCCC3=O)cc2)c(Cl)c1	PAFAH2 FP inh 69 (no result: Fh CTSL1 inh) | PAFAH2 FP conf 71
CC1CC(C)CN(C(=O)CNS(=O)(=O)c2ccc(Br)s2)C1 (configuration not stated)	none
O=C(COC(=O)c1ccc2c(c1)OCO2)Nc1ccccc1	PAFAH2 FP inh 84 | PAFAH2 FP conf 81
Cc1ccc(O)c(NC(=O)Cc2ccc3ccccc3c2)c1	PAFAH2 FP inh 74 | PAFAH2 FP conf 68
COc1ccc(C(=O)OCC(=O)NCC2CCCO2)cc1S(=O)(=O)N1CCCc2ccccc21 (configuration not stated)	PAFAH2 FP inh 33.9 | PAFAH2 FP conf inactive
COc1ccc(OC)c(Nc2nc(-c3sc(N)nc3C)cs2)c1	none
COc1ccc(C(=O)O/N=C(/c2ccccc2)c2ccncc2)cc1OC	PAFAH2 FP inh 74 | PAFAH2 FP conf 80
CC(C)(C)c1ccc(OCCCCCCN2CCNCC2)cc1	none
O=C1C2C3C=CC(CC3)C2C(=O)N1c1ccc(Br)cc1[N+](=O)[O-] (configuration not stated)	none
Cc1c(NS(=O)(=O)c2cccc(C(=O)OCC(=O)c3ccc(Cl)cc3)c2)c(=O)n(-c2ccccc2)n1C	PAFAH2 FP inh 30 (no result: PP5 primary, Fh CTSL1 inh, pPAFAH inh) | PAFAH2 FP conf inactive
